Compounds with a hit are over-represented: about 10% of the library has one in this group of screens.
FLuc inh = inhibitors of firefly (Photinus pyralis) luciferase; P08659; Potency, µM (doses to about 115 µM), hits mostly inhibitors; purified P. pyralis luciferase, luminescence, biochemical; 2.5% of 76,000 active; AID 1347043; note: nearly all actives have a fitted effect of over 65% in size
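Cell-free enzyme assay, 10nM P. pyralis luciferase, luciferin and ATP each at 10uM. Inhibition profiled over a 6-point titration, read as luminescence.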
HEK293 tox = HEK 293 cell cytotoxicity; HEK 293 viability, ATP luminescence (CellTiter-Glo), 48-72 h; Potency, µM (titrated, usually from 115 µM), without a hit: at the highest dose activity change, negative = cytotoxicity, hits mostly inhibitors; 6.6% of 94,000 active; AID 1345083; note: nearly all actives have a fitted effect of over 60% in size
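Pintool-delivered compounds were incubated with HEK 293 cells (250 cells/well) at 37 degree Celsius for 48 or 72 hr. ATP-dependent luminescence (CellTiter-Glo) then reported remaining viable cells.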
NIH3T3 tox = NIH 3T3 cell cytotoxicity. NIH 3T3 viability, CellTiter-Glo ATP luminescence, 48-72 h. Potency, µM (highest dose often 96.7 µM), inactives show at the highest dose activity change, negative = cytotoxicity, most hits filed as inhibitors. 4.3% of 94,000 active. AID 1345082; note: nearly all actives have a fitted effect of over 55% in size
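Luminescent ATP readout (CellTiter-Glo, 10 min RT) after 48 or 72 hr compound exposure of NIH 3T3 cells seeded at 400 cells/well in 1536-well format; quantitative HTS.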
GPT2 inhibitor = GPT2 alanine aminotransferase inhibition. Q8TD30. Recombinant GPT2, coupled pyruvate oxidase/HRP Amplex Red fluorescence. Potency, µM (top dose mostly 57.7 µM), without a hit: top-dose activity change, negative = inhibition, hits mostly inhibitors. 0.25% of 100,000 active. AID 1671188; note: nearly all actives have a fitted effect of over 60% in size
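Fluorescence of coupled pyruvate oxidase/HRP/Amplex Red system (50uM Amplex, 30 min, dark) reports pyruvate formed by GPT2. Enzyme reaction: 10ng/uL GPT2, 2mM L-alanine, 250uM a-KG, 30 min room temperature, pH 7.5; 50uM AOA control.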
hNpr1 antagonist = blocks ANP-stimulated signaling of human Npr1 receptor | HEK293 hNpr1 GloSensor cGMP, ANP-stimulated luminescence | P16066 | 1.6% of 76,000 active | AID 1347048 | Potency, µM (series often up to 46.3 µM), for the others: at the highest dose activity change, negative = inhibition, actives largely listed as inhibitors; calls by dose curve; note: nearly all actives have a fitted effect of over 60% in size
Target sequence (P16066 whole entry, looked up): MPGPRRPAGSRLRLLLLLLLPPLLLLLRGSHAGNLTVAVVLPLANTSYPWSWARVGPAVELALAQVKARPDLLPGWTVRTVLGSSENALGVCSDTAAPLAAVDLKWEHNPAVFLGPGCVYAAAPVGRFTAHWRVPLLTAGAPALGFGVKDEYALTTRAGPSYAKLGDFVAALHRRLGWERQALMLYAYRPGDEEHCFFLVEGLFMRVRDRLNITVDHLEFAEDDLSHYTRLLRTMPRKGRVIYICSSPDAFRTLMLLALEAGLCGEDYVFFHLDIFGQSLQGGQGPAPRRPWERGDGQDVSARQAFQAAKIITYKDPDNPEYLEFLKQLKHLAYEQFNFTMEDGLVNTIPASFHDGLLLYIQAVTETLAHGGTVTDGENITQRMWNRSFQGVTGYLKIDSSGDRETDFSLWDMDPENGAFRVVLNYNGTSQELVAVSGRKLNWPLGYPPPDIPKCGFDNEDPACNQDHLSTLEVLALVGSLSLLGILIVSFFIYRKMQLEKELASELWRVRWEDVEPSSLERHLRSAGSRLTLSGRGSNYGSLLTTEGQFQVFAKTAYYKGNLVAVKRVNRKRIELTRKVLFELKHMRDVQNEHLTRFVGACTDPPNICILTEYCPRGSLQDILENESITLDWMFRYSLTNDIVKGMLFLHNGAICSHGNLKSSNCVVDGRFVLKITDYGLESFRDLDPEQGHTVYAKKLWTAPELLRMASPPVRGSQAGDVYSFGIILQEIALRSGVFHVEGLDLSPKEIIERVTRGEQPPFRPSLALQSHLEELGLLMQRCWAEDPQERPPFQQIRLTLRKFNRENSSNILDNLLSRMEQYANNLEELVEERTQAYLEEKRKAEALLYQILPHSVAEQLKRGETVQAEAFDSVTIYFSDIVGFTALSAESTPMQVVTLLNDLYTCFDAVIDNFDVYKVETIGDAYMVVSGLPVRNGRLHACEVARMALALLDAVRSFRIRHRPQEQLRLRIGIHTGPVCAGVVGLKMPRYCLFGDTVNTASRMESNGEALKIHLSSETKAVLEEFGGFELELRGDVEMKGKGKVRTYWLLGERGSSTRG
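Compound pre-incubated 30 min at room temperature on GloSensor-loaded HEK293 cells stably carrying hNpr1 and the pGS-40F cGMP biosensor. Stimulation uses hNppA at 0.1 nM final; luminescence is taken at baseline and 20 min post-agonist.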
* marks the source's active call; other numbers are inactive results; i = inactive; u = inconclusive; x = no result given; ! = a repeat was not active; [ ] = remark or other dose. Unless noted, calls come from the whole dose curve; as a rule, active = well fitted curve in the direction sought with a large enough effect; inconclusive = small, poorly fitted or top-dose-only effect, or another doubt; inactive = no such curve, though single readings can be large; an effect the other way counts as inactive or inconclusive. % is set by controls: 0 for no effect and ±100 for the full control effect; potency is the fitted concentration of half-maximal effect.

SMILES | FLuc inh | HEK293 tox | NIH3T3 tox | GPT2 inhibitor | hNpr1 antagonist
Cc1noc(C)c1[S+](=O)([O-])N1CCc2nc(C3CC3)nc(-c3ccc(Cl)cc3)c2C1 | x | -12.4% | -32.0% | i | x
COc1cccc(S(=O)(=O)N2C[C@@H](F)C[C@H]2C(=O)N2CCOCC2)c1 | i | 8.4% | 4.2% | -3.8% | -13.0%
CC1=NS(=O)(=O)N(Cc2ccccc2)C=C1C(=O)OCc1nc(-c2cccs2)no1 | i | u | u | 2.1% | -20.4%
O=C(O)c1ccc(CN2CC(COc3ccccc3)C3(C2)CN(c2ccccc2)C3)cc1 (centres undefined) | i | u | -21.6%[138 µM] | -11.6%[88.5 µM] | -21.6%[70.6 µM]
COc1cc(OC)cc(C(=O)N2CCC3(CC2)N=C(c2ccccc2)NO3)c1 | i | -4.9% | i | i | 0.9%
COc1ccccc1C(=O)NC[C@@H]1C=C(C)[C@H](Cc2nc3ccncc3[nH]2)C[C@H]1C(C)C | i | 35.5µM* | u | -13.4%[88.5 µM] | -18.5%[70.6 µM]
COc1ccc(NC(=O)Cc2c[nH]c3ncc(-c4cnn(C)c4)cc23)cn1 | i | -9.4%[172 µM] | 50.1µM* | i | -1.4%[70.6 µM]
Cn1cnc2cc(-c3cccc(C(F)(F)F)c3)cc(C(=O)NCc3cccnc3)c21 | i | 100µM* | u | -0.2%[88.5 µM] | -5.6%[70.6 µM]
CC(NC(=O)c1ccc(-c2ccc(N3CCCCCC3)nc2)cc1)c1cccnc1 (centres undefined) | u | u | 25.1µM* | -11.8% | u
CC1(CCCCN2CCOCC2)COc2ccc(C(=O)Nc3cccc(Cl)c3)cc2N1 (centres undefined) | u | u | u | -11.1% | -1.2%
O=C(c1ccc2[nH]ccc2c1)N1CCCC(n2cc(-c3nc(C4CC4)no3)nn2)C1 (centres undefined) | i | u | u | i | u
COc1ccc(-c2cc(N3CCC(NC(=O)COc4ccccc4C)CC3)n[nH]2)cc1 | i | u | 25.1µM* | u | u
N#Cc1cccc(CN2CCCC(c3nc4ccc(F)cc4c(=O)[nH]3)C2)c1 (centres undefined) | i | 44.7µM*! | u | i | -5.9%
CCCN1C(=O)CCc2cc(NC(=O)c3ccc4c(c3)OCO4)ccc21 | 31.6µM* | 44.7µM* | u | -10.0% | -2.5%
COc1cc(CN(C)C(=O)c2c(C)noc2-c2ccc(C(C)(C)C)cc2)cc(OC)c1OC | i | 39.8µM* | u | -11.5% | -20.1%
O=C(NCc1ccc(C(F)(F)F)cc1)C1CCCN(c2nccc(Nc3ccccc3F)n2)C1 (centres undefined) | x | u | 31.6µM* | i | x
COCCNc1ncc(-c2ccc(SC)cc2)c2c1OCC2 | u | u | u | 2.4%[88.5 µM] | 3.0%[70.6 µM]
Cc1cc(=O)n(CC(=O)Nc2ccc(C(C)C)cc2)c(N2CCc3ccccc3C2)n1 | i | u | 25.1µM* | 4.3% | -13.3%
COc1ccc(CNC(=O)Cn2c(N3CCc4ccccc4C3)nc(C)cc2=O)cc1 | i | u | u | 3.8% | -9.9%
COCCC(=O)N1CCC2(CCCCO2)CC1 | i | i | i | -8.1% | 3.5%
COCc1cc(C[C@@H]2C[C@H](NCc3cccnc3)C2(C)C)no1 | i | -16.7%[172 µM] | -16.3%[138 µM] | -4.2%[88.5 µM] | -0.4%[70.6 µM]
c1ccc(-c2cc3c(cn2)NCCN(Cc2ccsc2)C3)cc1 | u | u | u | -8.1%[88.5 µM] | 0.0%[70.6 µM]
Cc1noc(C)c1Cn1cc2c3c(cccc31)[C@H](CC(C)C)N[C@H](C(=O)N1CCOCC1)C2 | i | u | -20.6% | -2.5% | 0.3%
Cn1ccc2c(C(=O)NCCC(N)=O)nc(-c3ccccc3)cc21 | i | -2.8%[172 µM] | 100µM* | i | 1.6%[70.6 µM]
CCC1Oc2ccc(NC(=O)c3cccc(F)c3)cc2CN(Cc2ccccc2F)C1=O (centres undefined) | i | 35.5µM* | u | -22.4% | -1.8%
SMILES | FLuc inh | HEK293 tox | NIH3T3 tox | GPT2 inhibitor | hNpr1 antagonist
C[S+](=O)([O-])N1Cc2ccccc2CC2(CCN(Cc3cccnc3)C2)C1 (centres undefined) | x | -12.5% | -10.4% | i | x
O=C(c1ccccc1F)N1CCN(c2nccc(Nc3ccccc3F)n2)CC1 | x | 35.5µM* | u | i | x
COc1cccc(C(=O)N2C(C(=O)NCC(C)C)COC23CCN(C(=O)c2ccc(F)cc2)CC3)c1 (centres undefined) | i | -11.2% | -9.9% | u | 4.0%
Cc1cc(=O)n(CC(=O)Nc2cc(Cl)ccc2C)c(N2CCN(c3ccccc3)CC2)n1 | i | u | u | 2.1% | 2.6%
COc1ccc(-c2cc(-c3cccc(CO)c3)cn3cncc23)cn1 | i | u | 39.8µM* | -6.5%[88.5 µM] | -1.8%[70.6 µM]
Cc1noc(C)c1Cc1ccc(C(=O)N2CCC(OCCOc3ccccc3)CC2)o1 | x | 39.8µM* | u | -2.1% | x
Cc1ccc(C2Cn3cnc(C(=O)N4CCC(C(=O)NCc5ccccc5F)CC4)c3CO2)cc1 (centres undefined) | u | -12.6% | -2.5% | -0.2% | -13.0%
O=c1c2nc(-c3ccc(O)c(F)c3)ccc2ncn1Cc1ccccn1 | i | -7.1%[172 µM] | 79.4µM* | -9.8%[88.5 µM] | 2.0%[70.6 µM]
CCn1cc(C(=O)N2CCOc3c(O)cc(-c4ccccc4C)cc3C2)cn1 | i | u | u | 1.8%[11.5 µM] | -11.9%
CCCn1cc2c3c(cccc31)CN(C(=O)COc1ccc(F)cc1)CC2 | i | 44.7µM* | u | -15.9% | -22.1%
O=C(Cc1c(F)cccc1Cl)N1CCC(c2noc(COc3ccc(F)cc3)n2)CC1 | i | 89.1µM* | u | i | u
CCc1ccccc1NC(=O)Cn1c(N2CCc3ccccc3C2)nc(C)cc1=O | i | u | 17.8µM* | u | u
O=C(NCCCCCCCCNC(=O)C(Cl)Cl)C(Cl)Cl | x | x | x | -0.3% | x
CCc1cccc(NC(=O)Cn2c(N3CCc4ccccc4C3)nc(C)cc2=O)c1 | i | u | 28.2µM* | i | u
CC(C)(C)CC(=O)N1CCC2(CCC(=O)N(CC3CC3)CC2)CC1 | i | -0.5% | -11.7% | i | 6.2%
Cc1cc(Cl)ccc1NC(=O)N1C[C@H](c2nc(-c3cccnc3)no2)[C@@H](C)C1 | i | 44.7µM* | -24.7% | -11.2% | -20.9%
C#CCN(C)C(=O)[C@@H](C)C1CC[C@@]2(C)Cc3sc(NCCCC)nc3[C@@H](C)[C@@H]2[C@H]1O (some centres undefined) | 17.8µM* | u | u | u | -20.1%[70.6 µM]
CN(C)c1cccc(-c2cnc(Nc3ccc4c(c3)OCCO4)c3c2CCO3)c1 | 3.55µM* | u | -22.6%[138 µM] | i | u
Cc1nc2cccnc2n1CC1CCCN(C(=O)Nc2ccc3c(c2)OCCO3)C1 (centres undefined) | i | u | -1.8% | i | 1.7%
Cc1ccccc1NC(=O)N1CCC(CCNC(=O)c2ccc3nc[nH]c3c2)CC1 | i | -14.4% | -3.5% | 2.3% | -1.0%
